Unmarked numbers belong to inactive results. Inconclusive results are not listed. Where a call stands in place of a potency, no number is given. Activity calls are given as the source filed them. Calls come from the whole dose curve; as a rule, active = well fitted curve in the direction sought with a large enough effect in the repeat runs; inconclusive = weak or mixed curves; inactive = no such curve, though single readings can be large; an effect the other way counts as inactive or inconclusive.
Key:
[1] = qHTS RealTime-Glo MT Cell Viability Assay in HepG2 cells - 40 hour (AID 1224870); note: nearly all actives have a fitted effect of over 50% in size
Outline: (§1)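 HepG2 cells (600/well) mixed with RealTime-Glo MT reagent, settled 5 h at 37 C/5% CO2 before compound addition. Nonlytic NanoLuc luminescence from viable-cell prosubstrate reduction read repeatedly during 40 h treatment at 37 C.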

[2] = A CellTox Green Cytotoxicity Assay to monitor cytotoxicity in HEK293 cells - 40 hour (AID 1224871); note: nearly all actives have a fitted effect of over 45% in size
Outline: (§2)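 Nonlytic real-time cytotoxicity: HEK293 + CellTox Green reagent plated, 5 h preincubation, pintool compound addition (23 nL in DMSO), 37 C for 40 h, fluorescence measured at successive time points.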

[3] = qHTS RealTime-Glo MT Cell Viability Assay in HEK293 cells - 16 hour (AID 1224872); note: nearly all actives have a fitted effect of over 50% in size; note: potency is the fitted concentration of half-maximal effect
Outline: (§3)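 Nonlytic real-time viability readout: viable cells convert prosubstrate to NanoLuc substrate, giving luminescence proportional to live cell number. HEK293, 600 cells/well, compound added after 5 h, continuous culture at 37 C.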

[4] = qHTS RealTime-Glo MT Cell Viability Assay in HepG2 cells - 8 hour (AID 1224873); note: nearly all actives have a fitted effect of over 55% in size
Outline: as §1

[5] = qHTS RealTime-Glo MT Cell Viability Assay in HEK293 cells - 40 hour (AID 1224874); details: RealTime-Glo luminescence; max response: active compounds read low; note: nearly all actives have a fitted effect of over 50% in size
Outline: (§4)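 Cells were seeded together with NanoLuc luciferase and a prosubstrate that viable cells reduce to a luciferase substrate. After a 5 h incubation at 37 C/5% CO2, compounds were added and luminescence was measured repeatedly during 40 h of treatment.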

[6] = A CellTox Green Cytotoxicity Assay to monitor cytotoxicity in HEK293 cells - 24 hour (AID 1224875); note: series mostly up to about 77 µM; nearly all actives have a fitted effect of over 45% in size
Outline: as §2

[7] = A CellTox Green Cytotoxicity Assay to monitor cytotoxicity in HepG2 cells - 16 hour (AID 1224876); note: nearly all actives have a fitted effect of over 45% in size
Outline: (§5)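 Read-out is fluorescence of a cyanine dye excluded from live cells that stains DNA of dead HepG2 cells, with signal proportional to cytotoxicity. Plates were read at 0, 8, 16, 24, 32 and 40 h after compound addition.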

[8] = qHTS RealTime-Glo MT Cell Viability Assay in HepG2 cells - 32 hour (AID 1224877); note: nearly all actives have a fitted effect of over 55% in size
Outline: (§6)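 Luminescence read-out: viable HepG2 cells reduce a prosubstrate to a NanoLuc substrate, giving a signal proportional to live cell number. Reads taken at 0, 8, 16, 24, 32 and 40 h of compound exposure at 37 C.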

[9] = A CellTox Green Cytotoxicity Assay to monitor cytotoxicity in HepG2 cells - 24 hour (AID 1224878); note: nearly all actives have a fitted effect of over 45% in size
Outline: as §5

[10] = qHTS RealTime-Glo MT Cell Viability Assay in HEK293 cells - 0 hour (AID 1224880); note: nearly all actives have a fitted effect of over 45% in size; note: potency is the fitted concentration of half-maximal effect
Outline: as §4

[11] = A CellTox Green Cytotoxicity Assay to monitor cytotoxicity in HEK293 cells - 32 hour (AID 1224881); note: nearly all actives have a fitted effect of over 40% in size
Outline: as §2

[12] = A CellTox Green Cytotoxicity Assay to monitor cytotoxicity in HepG2 cells - 0 hour (AID 1224882); note: nearly all actives have a fitted effect of over 35% in size
Outline: as §5

[13] = A CellTox Green Cytotoxicity Assay to monitor cytotoxicity in HepG2 cells - 32 hour (AID 1224883); note: nearly all actives have a fitted effect of over 50% in size
Outline: as §5

[14] = A CellTox Green Cytotoxicity Assay to monitor cytotoxicity in HEK293 cells - 8 hour (AID 1224884); note: nearly all actives have a fitted effect of over 35% in size
Outline: as §2

[15] = qHTS RealTime-Glo MT Cell Viability Assay in HEK293 cells - 24 hour (AID 1224886); note: nearly all actives have a fitted effect of over 50% in size; note: potency is the fitted concentration of half-maximal effect
Outline: as §3

[16] = qHTS RealTime-Glo MT Cell Viability Assay in HEK293 cells - 8 hour (AID 1224887); note: nearly all actives have a fitted effect of over 50% in size; note: potency is the fitted concentration of half-maximal effect
Outline: as §4

[17] = A CellTox Green Cytotoxicity Assay to monitor cytotoxicity in HEK293 cells - 16 hour (AID 1224888); note: nearly all actives have a fitted effect of over 35% in size
Outline: as §2

[18] = qHTS RealTime-Glo MT Cell Viability Assay in HepG2 cells - 0 hour (AID 1224889); note: nearly all actives have a fitted effect of over 50% in size; note: potency is the fitted concentration of half-maximal effect
Outline: as §6

[19] = A CellTox Green Cytotoxicity Assay to monitor cytotoxicity in HepG2 cells - 40 hour (AID 1224879); note: nearly all actives have a fitted effect of over 40% in size
Outline: as §5

[20] = qHTS RealTime-Glo MT Cell Viability Assay in HepG2 cells - 16 hour (AID 1224885); note: nearly all actives have a fitted effect of over 50% in size
Outline: as §6

Nc1ncnc2c1ncn2[C@@H]1O[C@H](CO)[C@@H](O)[C@H]1O
Potency [1]: inactive | Potency [2]: inactive | Potency [3]: inactive | outcome [4]: inactive | max response [5]: 6.09% | Potency [6]: inactive | Potency [7]: inactive | Potency [8]: inactive | Potency [9]: inactive | Potency [10]: inactive | Potency [11]: inactive | Potency [12]: inactive | Potency [13]: inactive | Potency [14]: inactive | Potency [15]: inactive | Potency [16]: inactive | Potency [17]: inactive | Potency [18]: inactive

C=CCCC
Potency [1]: inactive | Potency [2]: inactive | Potency [3]: inactive | outcome [4]: inactive | max response [5]: 18% | Potency [6]: inactive | Potency [7]: inactive | Potency [8]: inactive | Potency [9]: inactive | Potency [19]: inactive | Potency [11]: inactive | Potency [12]: inactive | Potency [13]: inactive | Potency [14]: inactive | outcome [20]: inactive | Potency [15]: inactive | Potency [16]: inactive | Potency [17]: inactive | Potency [18]: inactive

O=Cc1ccc(Cl)c([N+](=O)[O-])c1
Potency [1]: inactive | Potency [2]: inactive | Potency [3]: inactive | outcome [4]: inactive | Potency [6]: inactive | Potency [7]: inactive | Potency [8]: inactive | Potency [9]: inactive | Potency [10]: inactive | Potency [12]: inactive | Potency [14]: inactive | Potency [16]: inactive | Potency [17]: inactive | Potency [18]: inactive

CO[C@@H]1COCC[C@@H]1N[C@@H]1CC[C@@](C(=O)N2CCc3ncc(C(F)(F)F)cc3C2)(C(C)C)C1
Potency [1]: inactive | Potency [2]: inactive | Potency [3]: 17.3 µM (active) | Potency [6]: inactive | Potency [7]: inactive | Potency [8]: inactive | Potency [9]: inactive | Potency [19]: inactive | Potency [10]: inactive | Potency [11]: inactive | Potency [12]: inactive | Potency [13]: inactive | Potency [14]: inactive | outcome [20]: inactive | Potency [16]: 15.4 µM (active) | Potency [17]: inactive | Potency [18]: inactive

CCOc1ccccc1O
Potency [1]: inactive | Potency [2]: inactive | Potency [3]: inactive | max response [5]: -54.1% | Potency [6]: inactive | Potency [7]: inactive | Potency [8]: inactive | Potency [9]: inactive | Potency [10]: inactive | Potency [11]: inactive | Potency [12]: inactive | Potency [13]: inactive | Potency [14]: inactive | Potency [15]: 19.5 µM (active) | Potency [16]: inactive | Potency [18]: inactive

COc1cc(C)c(Cc2cnc(N)nc2N)cc1OC
Potency [1]: inactive | Potency [2]: inactive | Potency [3]: inactive | max response [5]: 5.82% | Potency [6]: inactive | Potency [7]: inactive | Potency [8]: inactive | Potency [9]: inactive | Potency [19]: inactive | Potency [10]: inactive | Potency [11]: inactive | Potency [12]: inactive | Potency [13]: inactive | Potency [14]: inactive | outcome [20]: inactive | Potency [15]: inactive | Potency [16]: inactive | Potency [17]: inactive | Potency [18]: inactive

O=Cc1ccc([N+](=O)[O-])cc1
Potency [1]: inactive | Potency [2]: inactive | Potency [3]: inactive | outcome [4]: inactive | Potency [6]: inactive | Potency [7]: inactive | Potency [8]: inactive | Potency [9]: inactive | Potency [19]: inactive | Potency [10]: inactive | Potency [12]: inactive | Potency [13]: inactive | Potency [14]: inactive | outcome [20]: inactive | Potency [16]: inactive | Potency [17]: inactive | Potency [18]: inactive

CC(=O)OCC(=O)[C@@]1(O)CC[C@H]2[C@@H]3CCC4=CC(=O)C=C[C@]4(C)[C@@]3(F)[C@@H](O)C[C@@]21C
Potency [1]: inactive | Potency [2]: inactive | Potency [3]: inactive | max response [5]: -21.2% | Potency [6]: inactive | Potency [7]: inactive | Potency [8]: inactive | Potency [9]: inactive | Potency [19]: inactive | Potency [10]: 7.56 µM (active) | Potency [11]: inactive | Potency [12]: inactive | Potency [13]: inactive | Potency [14]: inactive | Potency [15]: inactive | Potency [16]: inactive | Potency [17]: inactive | Potency [18]: 3.01 µM (active)
